Screening results as filed in PubChem BioAssay.
This is a sample that favours compounds with a hit; in the whole collection about 3.9% have one here.
SKKanGAS inh – blocks kanamycin growth of S. pyogenes SKKanGAS strain; BacTiter-Glo, 6 h; 300,000 tested, 1.3% active; inhibition, % at 7.5 µM;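 active means mean replicate score, as percent of positive control median, at least 50; inconclusive means mean below 50 but one replicate at or above 50; inactive means mean and every replicate below 50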;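 further: strain carries kanamycin resistance gene driven by streptokinase promoter and grows in 40 µg/ml kanamycin; loss of luminescence reflects streptokinase promoter inhibition or plain growth inhibition; 0% = median of DMSO wells and 100% = positive control at its reference dose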
Platelet DG rel – platelet dense granule release activity | 300,000 tested, 0.22% active | AID 1663 | inhibition, %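 (compounds screened at 7.5 µM in platelet-rich plasma)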 | human platelet-rich plasma, SFLLRN dense granule ATP release, luminescence;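 active means mean replicate score, as percent of positive control, at or above 50; inconclusive means mean below 50 but at least one replicate at or above 50; inactive means mean and every replicate below 50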
TPT1 inh – inhibitors of Candida albicans tRNA 2'-phosphotransferase TPT1; recombinant caTPT1, FP RNA substrate dephosphorylation; inhibition, % at 5 µM; 300,000 tested, 0.81% active; AID 1962;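 active means inhibition above the mean of all tested compounds plus 3 SD, set per screening campaign, cut at about 24% in these data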;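 further: plate controls were DMSO alone for no effect and ferristatin control at 100 nM for full effect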
Rtt109 Vps75 – C. albicans Rtt109 histone acetyltransferase inhibition | Q5AAJ8 | purified Rtt109/Vps75, ThioGlo CoA-SH fluorescence, 4 h | inhibition, % at 34.9 µM | 330,000 tested, 0.16% active;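 active means inhibition of at least 50% in every replicate; inconclusive means best replicate reaches 50% inhibition but some replicates fall short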
Target sequence (Q5AAJ8 whole entry, looked up): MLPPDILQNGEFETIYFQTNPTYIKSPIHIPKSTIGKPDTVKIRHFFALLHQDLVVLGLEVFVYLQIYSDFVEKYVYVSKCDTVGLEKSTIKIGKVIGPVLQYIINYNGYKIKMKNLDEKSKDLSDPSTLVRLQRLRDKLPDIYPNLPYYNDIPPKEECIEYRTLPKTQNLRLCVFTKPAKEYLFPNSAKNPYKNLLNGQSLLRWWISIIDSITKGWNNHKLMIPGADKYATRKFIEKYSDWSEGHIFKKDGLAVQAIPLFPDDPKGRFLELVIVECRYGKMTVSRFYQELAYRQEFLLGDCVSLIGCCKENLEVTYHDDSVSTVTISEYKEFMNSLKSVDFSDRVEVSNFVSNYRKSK
PHOSPHO1 inh – PHOSPHO1 (human) inhibition; inhibition, % at 13.3 µM; recombinant PHOSPHO1, absorbance phosphatase assay; 290,000 tested, 1.1% active; Q8TCT1; in the data active means inhibition above about 60%
WT yeast gro inh – growth inhibition of WT yeast, mitochondrial fusion screen; 190,000 tested, 2.1% active; inhibition, % at 10 µM; AID 1362; mitochondrial fusion phenotypic screen, WT strain; in the data active means inhibition above about 58%; tested in S. cerevisiae
The depositor's hits bear a star; ? = inconclusive; . = no result shown.

SMILES	SKKanGAS inh	Platelet DG rel	TPT1 inh	Rtt109 Vps75	PHOSPHO1 inh	WT yeast gro inh
CCCc1nn2c(=O)cc(COc3ccc(NC(=O)c4ccco4)cc3)nc2s1	-4	4	-2	-7	64*	.
CCN(c1ccc(NC(=O)COC(=O)C2CCN(c3ccc(C(F)(F)F)cn3)CC2)cc1)C(C)C	.	.	.	-3	.	.
COc1ccc(CCC(=O)OCC(=O)NC(=O)c2ccc(Cl)cc2)cc1	.	.	.	-3	.	.
COc1ccc(C(CC(=O)N2CCCC(C)C2)c2c(OC)cc(OC)c3c(-c4ccccc4)cc(=O)oc23)cc1 (stereo not drawn)	67*	-5	0	1	18	.
O=C1c2ccccc2NC(c2ccc(Cl)cc2Cl)N1Cc1ccccc1 (stereo not drawn)	39	6	3	-2	18	81*
COC(=O)c1ccccc1NC(=S)NC(=O)COc1ccccc1	0	-6	-5	-7	40	6
COc1ccc(O)c(C(=O)c2cc(SCC(=O)O)c3nc4sc5c(c4c(=O)n3c2)CCCC5)c1	52*	-1	4	7	-5	.
CCn1c(COc2c(C)cccc2C)nnc1SCC(=O)N1CCN(c2ccccc2)CC1	4	10	-1	5	33	1
O=C(/C=C\c1ccco1)Nc1nc(-c2ccc3ccccc3c2)cs1	63*	-4	-3	-7	-49	46
O=C(Nc1ccc(C(=O)N2CCOCC2)cc1)C1CC1	.	.	.	4	.	.
COc1cccc(N=Nc2ccc3cccnc3c2O)c1	118*	7	-5	4	36	.
CN1CCN(C(=O)c2cc(Br)cn2C)CC1	5	-1	-2	5	31	.
c1ccc(-c2n[nH]c3c2CCC3)cc1	31	2	-4	4	30	7
O=S(=O)(Nc1ccc(-c2nnc(SCc3ccc(Cl)cc3)o2)cc1)c1ccccc1	38	0	2	57*	7	34
CC1=C(C(=O)Nc2cccc(C(=O)NC(C)c3ccccc3)c2)SCCO1 (stereo not drawn)	3	-4	-2	18	-6	.
Cc1ccc2nc(NNC(=O)c3ccc(S(=O)(=O)N4CCc5ccccc5C4)cc3)sc2c1	79*	-20	-1	6	-6	-2
N#C/C(=C\c1ccc(O)cc1)C(=O)NCc1ccccc1	3	-3	-2	11	.	.
O=C(O)c1ccc(-c2nc(-c3ccccc3)c(-c3cccs3)[nH]2)cc1	13	-15	7	-5	24	.
Cc1ccc(/C=C/C(=O)c2ccccc(=O)c2O)cc1C	97*	14	4	-9	0	-20
CC(=O)Oc1c(C)cc(Cl)cc1C(=O)Nc1ccc([N+](=O)[O-])cc1Cl	.	8	-2	2	-7	85*
Cc1[nH]ccc(=O)c1OCc1c(Cl)cccc1Cl	-1	-1	-1	-1	2	-12
Cc1ccc(NC(=O)NCc2ccc3c(c2)OCO3)cc1C	1	2	-2	.	58	-7
COC(=O)c1cc(NC(=O)c2cccc(C(F)(F)F)c2)c(=O)oc1C	7	3	5	0	-12	13
COc1ccc(CN(CCN(C)C)c2ccccn2)cc1	2	-5	3	-7	33	-1
CCCNC(=S)N1CCN(C(c2ccccc2)c2ccccc2)CC1	4	11	-4	5	-5	69*
SMILES	SKKanGAS inh	Platelet DG rel	TPT1 inh	Rtt109 Vps75	PHOSPHO1 inh	WT yeast gro inh
Cc1ccc(-c2nc(-c3cccnc3)no2)cc1	-1	5	-1	1	-22	9
O=C(NC(=S)NNC(=O)c1ccco1)c1ccc(Br)cc1	55*	5	1	0	-88	.
CN1CCN(c2c(F)cc3c(=O)c(C(=O)O)cn4c3c2SCC4)CC1	14	17	-4	2	-6	-9
Cc1nn(CC(O)CN2c3ccccc3Sc3ccccc32)c(C)c1Br (stereo not drawn)	100*	-141	1	9	14	91*
CC1Cc2ccccc2N1C(=O)CSc1nncs1 (stereo not drawn)	.	.	.	-3	.	.
Cc1ccc(NC(=O)CNC(=O)c2ccco2)nc1	-3	12	4	1	27	.
CC(C)c1ccc(Nc2nc(NCc3ccco3)nc(N3CCOCC3)n2)cc1	11	-5	1	0	23	58*
Cc1nnc(SC2CC(=O)N(c3ccccc3)C2=O)s1 (stereo not drawn)	-3	4	-2	100*	-4	11
